Some test systems named below: DU-145 prostate; K-562 leukemia; MALME-3M melanoma; MDA-MB-231 breast; RXF 393 renal; SF-268 CNS; SF-295 CNS; SF-539 CNS; UACC-257 melanoma; M14 melanoma; HCT-15 colon; HT29 colon; SNB-75 CNS; SNB-19 CNS; U251 CNS; PC-3 prostate; SK-MEL-5 melanoma; UACC-62 melanoma; LOX IMVI melanoma; SK-MEL-28 melanoma.
Assay in all cases: NCI-60 one-dose screen, 48 h (100 = growth as untreated, 0 = no growth, -100 = all killed)
Holding throughout (settings): 10 µM unless noted

Each structure is given as a SMILES string. This is part of a sample that, as a whole, favours compounds with a hit. Of some 83,000 tested, about 20% had one in any assay.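 Activity criterion: percent growth below 10, measured after cells in 96-well plates were exposed to a single compound concentration for 48 hours.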 Unmarked numbers belong to inactive results. Active and inactive are the calls of the source.

Regarding `Nc1nc(Cl)c2ncn(Cc3cc4c(cc3I)OCO4)c2n1`, the growth is 52.8% in the assay with DU-145 prostate; 15.9% in the assay with K-562 leukemia; 63.7% with MALME-3M melanoma; 40.9% with MDA-MB-231 breast; 66.3% with RXF 393 renal; 62.1% in the assay with SF-268 CNS. The growth in the assay on SF-295 CNS is 42.5%; in the assay on SF-539 CNS it was 46.5%; with UACC-257 melanoma, 81.4%; in the assay with M14 melanoma, 76%; with HCT-15 colon it was 25.1%; in the assay on HT29 colon, 9.61% (active). For the same molecule, the growth with SNB-75 CNS is 73.5%; with SNB-19 CNS, 61.9%; with U251 CNS it was 53.5%; in the assay on PC-3 prostate it was 39.1%; in the assay with SK-MEL-5 melanoma, 72%; in the assay with UACC-62 melanoma, 45.7%. Also, the growth in the assay on LOX IMVI melanoma is 11.8%; in the assay with SK-MEL-28 melanoma it was 87.7%.
With `CCOC(=O)CCC[P+](c1ccccc1)(c1ccccc1)c1ccccc1`, the growth with DU-145 prostate is 90%; in the assay on K-562 leukemia, 57.9%; with MALME-3M melanoma it was 75.4%; in the assay with MDA-MB-231 breast, 80.9%; with RXF 393 renal, 108%; in the assay with SF-268 CNS, 83.2%. In addition, the growth is 105% in the assay with SF-295 CNS; 89.5% with SF-539 CNS; 27.2% with UACC-257 melanoma; 87.9% in the assay on M14 melanoma; 102% with HCT-15 colon; 70.2% in the assay with HT29 colon. Also, the growth with SNB-75 CNS is 86.8%; in the assay on SNB-19 CNS, 96%; in the assay on U251 CNS, 52.6%; in the assay with PC-3 prostate, 69.5%; with SK-MEL-5 melanoma, 48.5%; in the assay with UACC-62 melanoma it was 65%. Moreover, the growth was 83% in the assay on LOX IMVI melanoma and 83.8% in the assay on SK-MEL-28 melanoma.
Regarding `CCNc1cc2c(cc1Br)-c1ccccc1C2=O`, the growth in the assay on DU-145 prostate is 97.7%; in the assay on K-562 leukemia it was 102%; with MALME-3M melanoma it was 92.8%; with MDA-MB-231 breast, 73.2%; with RXF 393 renal it was 105%; in the assay on SF-268 CNS it was 90%. The growth with SF-295 CNS was 106%; with SF-539 CNS, 103%; with UACC-257 melanoma, 93.4%; with M14 melanoma, 107%; in the assay on HCT-15 colon, 77.6%; with HT29 colon, 97.4%. In addition, the growth with SNB-75 CNS is 78.1%; with SNB-19 CNS, 96%; in the assay with U251 CNS it was 96.3%; in the assay with PC-3 prostate it was 81.4%; in the assay with SK-MEL-5 melanoma it was 95.2%; in the assay on UACC-62 melanoma, 86.9%. Also, the growth in the assay on LOX IMVI melanoma is 88.1%; in the assay on SK-MEL-28 melanoma, 114%.
As to `O=C1CC(C(F)(F)F)Cc2nc3ccc(Br)cc3cc21` (stereo not given), the growth was 102% in the assay on DU-145 prostate; 79.1% with K-562 leukemia; 84.1% with MALME-3M melanoma; 82.4% in the assay on MDA-MB-231 breast; 91.1% in the assay with RXF 393 renal; 88.4% in the assay on SF-268 CNS. The growth with SF-295 CNS was 90.2%; in the assay on SF-539 CNS, 93.9%; with UACC-257 melanoma it was 106%; in the assay with M14 melanoma it was 90.7%; with HCT-15 colon, 89.9%; with HT29 colon, 98.2%. The growth with SNB-75 CNS is 78.5%; in the assay with SNB-19 CNS, 92%; in the assay on U251 CNS, 92.2%; with PC-3 prostate, 82%; in the assay on SK-MEL-5 melanoma, 92.6%; with UACC-62 melanoma it was 81.1%. Besides, the growth with LOX IMVI melanoma is 91.1%; with SK-MEL-28 melanoma, 96.5%.
Regarding `CCN(CC)c1ccc(/C=C/C=C2\NC(=O)NC2=O)cc1`, the growth in the assay on DU-145 prostate is 40.8%; in the assay on K-562 leukemia it was 13.9%; in the assay on MALME-3M melanoma it was 51.8%; in the assay with MDA-MB-231 breast, 64.1%; in the assay with RXF 393 renal, 2.31% (active); in the assay with SF-268 CNS it was 54.8%. The growth in the assay on SF-295 CNS is 24.1%; with SF-539 CNS, 10.4%; with UACC-257 melanoma, 43%; with M14 melanoma, 17.7%; with HCT-15 colon it was 29.5%; with HT29 colon it was -30.1% (active). Also, the growth in the assay on SNB-75 CNS is 33.8%; in the assay on SNB-19 CNS, 34.6%; with U251 CNS, 29.1%; with PC-3 prostate, 18.9%; with SK-MEL-5 melanoma, 8.64% (active); in the assay on UACC-62 melanoma, 33%. Further, the growth with LOX IMVI melanoma was 33.2%; in the assay with SK-MEL-28 melanoma it was 57.5%.
As to `O=C(NNc1ccc(-c2ccccc2)nn1)c1ccccc1`, the growth in the assay on DU-145 prostate was 104%; in the assay on K-562 leukemia it was 92.2%; with MALME-3M melanoma, 100%; in the assay with MDA-MB-231 breast, 97.4%; with RXF 393 renal, 110%; in the assay with SF-268 CNS, 95%. The growth is 94.3% with SF-295 CNS; 102% in the assay with SF-539 CNS; 103% in the assay on UACC-257 melanoma; 98.8% in the assay with M14 melanoma; 103% with HCT-15 colon; 107% in the assay on HT29 colon. Besides, the growth is 71% in the assay on SNB-75 CNS; 95.4% in the assay on SNB-19 CNS; 101% with U251 CNS; 102% in the assay on PC-3 prostate; 102% in the assay on SK-MEL-5 melanoma; 96.6% in the assay with UACC-62 melanoma. In addition, the values for the growth in the assay on LOX IMVI melanoma and in the assay with SK-MEL-28 melanoma were 98.9% and 105%, respectively.
Take `Nc1cc(C(=O)O)[nH]c(=S)n1`: the growth was 106% in the assay on DU-145 prostate; 115% in the assay with K-562 leukemia; 89.8% with MALME-3M melanoma; 100% in the assay with MDA-MB-231 breast; 96.9% in the assay on RXF 393 renal; 98.6% in the assay on SF-268 CNS. Also, the growth in the assay on SF-295 CNS is 101%; with SF-539 CNS, 104%; with UACC-257 melanoma, 93.3%; in the assay with M14 melanoma it was 93.7%; in the assay with HCT-15 colon it was 101%; with HT29 colon it was 101%. For the same molecule, the growth is 91.4% with SNB-75 CNS; 97.5% in the assay with SNB-19 CNS; 95% in the assay on U251 CNS; 99.8% in the assay on PC-3 prostate; 98.8% in the assay on SK-MEL-5 melanoma; 95.2% with UACC-62 melanoma. In addition, the growth was 100% in the assay on LOX IMVI melanoma and 96.7% in the assay with SK-MEL-28 melanoma.
As to `CN(C)c1ccc(-c2ccc(-c3ccc(C(=N)N)cc3)s2)cc1`, the growth was -88.4% (active) with DU-145 prostate; -4.45% (active) in the assay on K-562 leukemia; 88.1% in the assay on MALME-3M melanoma; -29.6% (active) with MDA-MB-231 breast; 54.3% in the assay with RXF 393 renal; 82.9% in the assay on SF-268 CNS. The growth was 102% in the assay with SF-295 CNS; 89.9% with SF-539 CNS; 104% in the assay with UACC-257 melanoma; 99.8% in the assay on M14 melanoma; -74.6% (active) in the assay with HCT-15 colon; -65.6% (active) in the assay on HT29 colon. Further, the growth with SNB-75 CNS is 97.6%; with SNB-19 CNS, -70.2% (active); in the assay with U251 CNS, -86.8% (active); in the assay on PC-3 prostate, -91.6% (active); in the assay with SK-MEL-5 melanoma, 74.3%; in the assay on UACC-62 melanoma, 37.1%. For the same molecule, the growth in the assay on LOX IMVI melanoma is 12.7%; with SK-MEL-28 melanoma it was 94.1%.

Values taken from PubChem BioAssay (NCI).
